Experimental data taken from article PMC5540273 (PLoS ONE, 2017).
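Note: KINOMEscan kinase panel screen.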

Each compound was assayed on T1, PRKR. Conditions: concentration: 1 μM, replicates: in singlicate; n = 1.
T1 construct: gene EIF2AK2
For `CN1C(=O)C(Nc2ccc(Cl)c(C(=O)O)c2)=C(c2ccc(Cl)cc2)C1=O` [SB-404290], the “%Inh” value was 0%. With `Cn1cncc1-c1ccc2ncnc(Nc3ccc(OCc4ccccc4)cc3)c2c1` [GW320571] the “%Inh” value was 0%. In the case of `COc1cc2ncn(-c3cc(OCC4CCCO4)c(C(N)=O)s3)c2cc1OC` (centres unmarked) [GSK204607], the “%Inh” value is reported as 13%. `Cc1cccc(-c2nc(Nc3ccncc3)c3ccccc3n2)n1` [GW855857] was tested, and the “%Inh” value was 2%. With `CC1=C(C(=O)Nc2cc3cn[nH]c3cc2F)C(c2ccc(C(F)(F)F)cc2)CC(=O)N1` (centres unmarked) [GSK429286] the “%Inh” value was 0%. With `CS(=O)(=O)c1ccc(-c2nc3n(c2-c2ccncc2)CCC3)cc1` [SKF-105942] the “%Inh” value was 0%. In the case of `COc1ccccc1-c1ccc2c(NC(=O)C3CC3)n[nH]c2n1` [SB-711239], the “%Inh” value is reported as 7%. In the case of `COc1cc2ncnc(Nc3ccc4nc(-c5ccccc5)[nH]c4c3)c2cc1OC.Cl` [GW282450], the “%Inh” value is reported as 13%. `COc1cc(Nc2nccc(N3CCC(NC(=O)Nc4cc(C)ccc4C)C3)n2)cc(OC)c1OC` (centres unmarked) [GSK1379762] was tested, and the “%Inh” value was 0%. With `CC(C)(C)c1ccc(C(=O)Nc2cn3cc(Cl)ccc3n2)cc1` the “%Inh” value was 0%. For `Cl.c1ccc(-c2n[nH]cc2-c2ccnc(-c3ccc(CN4CCOCC4)cc3)c2)nc1` [GW776245], the “%Inh” value was 0%. In the case of `CCn1c(-c2cccnc2O)nc2cnccc21` [SB-736715], the “%Inh” value is reported as 0%. For `Cc1ccc(NC(=O)Nc2cc(C(C)(C)C)nn2-c2ccccc2)cc1` [GSK1014915], the “%Inh” value was 0%. `O=C(Nc1n[nH]c2nc(-c3nccs3)c(Br)cc12)C1CC1` [SB-742251] was tested, and the “%Inh” value was 0%. For `Cc1ccc(C(=O)Nc2ccc(Nc3ccnc4cc(-c5ccccn5)ccc34)cc2O)cc1.Cl` [GW440146], the “%Inh” value was 0%. For `O=C(Nc1n[nH]c2cc(-c3cccc(F)c3F)ccc12)C1CC1` [SB-733894], the “%Inh” value was 3%. For `O=S(=O)(c1ccc(-c2ccnc3[nH]ccc23)cc1)N1CCCC1` [GSK846226], the “%Inh” value was 21%. For `Cc1nnc(-c2ccc3occ(-c4ccc(S(C)=O)cc4)c3c2)[nH]1` (centres unmarked), the “%Inh” value was 0%. In the case of `COc1cccc(-c2cc(-c3c[nH]nc3-c3ccccn3)ccn2)c1` [GW680338], the “%Inh” value is reported as 0%. `Cc1c(O)cccc1Nc1ccnc2ccc(C(F)(F)F)cc12.Cl` [GW466413] was tested, and the “%Inh” value was 0%. `CCCc1ccc(S(=O)(=O)NC2CCN(c3ccnc(Nc4ccc(F)cc4)n3)C2)cc1` (centres unmarked) [GSK1379715] was tested, and the “%Inh” value was 0%. For `COc1cc2nccc(Nc3ccc(NC(=O)c4ccc(C)cc4)c(O)c3)c2cc1OC.Cl` [GW440132], the “%Inh” value was 0%. In the case of `Cn1ccc2ncnc(Oc3ccc(Nc4nc5ccccc5[nH]4)cc3)c21`, the “%Inh” value is reported as 0%. In the case of `Cc1csc(-c2nc(Nc3ccncc3)c3ccccc3n2)n1` [GW869640], the “%Inh” value is reported as 33%. In the case of `O=C(O)COc1ncnc2cc(-c3ccc4[nH]ncc4c3)sc12`, the “%Inh” value is reported as 0%. `COc1ccc(C2=C(Nc3cccc(C(=O)O)c3)C(=O)NC2=O)cc1` [SB-390765] was tested, and the “%Inh” value was 11%. In the case of `Cc1cc(-c2ccc3c(c2)CC[C@@H](N[C@@H](C)c2ccccc2)C3)cnc1N.Cl` [GW412617], the “%Inh” value is reported as 0%. With `Nc1ncnc2[nH]c(-c3ccccc3)nc12` [AH5015] the “%Inh” value was 0%. With `COc1ccc2nc(-c3cccc(C)n3)nc(Nc3ccncc3)c2c1` [GSK204919] the “%Inh” value was 0%. `Cl.Oc1ccc(-c2nc(-c3ccccc3)[nH]c2-c2ccncc2)cc1` [SB-428218] was tested, and the “%Inh” value was 0%. With `COc1cccc(NC(=O)NC2CCN(c3ccnc(Nc4ccc(F)cc4)n3)C2)c1` (centres unmarked) [GSK1379721] the “%Inh” value was 1%. In the case of `CS(=O)(=O)c1ccc(-c2c(-c3ncn[nH]3)sc(N3CCOCC3)c2C#N)cc1`, the “%Inh” value is reported as 0%. With `Cn1ccc2ncnc(Oc3cccc(C(=O)Nc4ccccc4)c3)c21` the “%Inh” value was 0%. In the case of `CCn1c(-c2ccccn2)nc2cnccc21` [SB-736398], the “%Inh” value is reported as 0%.

What follows are compounds tested on PRKX. Conditions: concentration: 1 μM, replicates: in singlicate; n = 1.
With `CN1C(=O)C(Nc2ccc(Cl)c(C(=O)O)c2)=C(c2ccc(Cl)cc2)C1=O` [SB-404290] the “%Inh” value was 0%. `Cn1cncc1-c1ccc2ncnc(Nc3ccc(OCc4ccccc4)cc3)c2c1` [GW320571] was tested, and the “%Inh” value was 4%. With `COc1cc2ncn(-c3cc(OCC4CCCO4)c(C(N)=O)s3)c2cc1OC` (centres unmarked) [GSK204607] the “%Inh” value was 10%. `Cc1cccc(-c2nc(Nc3ccncc3)c3ccccc3n2)n1` [GW855857] was tested, and the “%Inh” value was 0%. `CC1=C(C(=O)Nc2cc3cn[nH]c3cc2F)C(c2ccc(C(F)(F)F)cc2)CC(=O)N1` (centres unmarked) [GSK429286] was tested, and the “%Inh” value was 87%. `CS(=O)(=O)c1ccc(-c2nc3n(c2-c2ccncc2)CCC3)cc1` [SKF-105942] was tested, and the “%Inh” value was 2%. For `COc1ccccc1-c1ccc2c(NC(=O)C3CC3)n[nH]c2n1` [SB-711239], the “%Inh” value was 25%. With `COc1cc2ncnc(Nc3ccc4nc(-c5ccccc5)[nH]c4c3)c2cc1OC.Cl` [GW282450] the “%Inh” value was 5%. For `COc1cc(Nc2nccc(N3CCC(NC(=O)Nc4cc(C)ccc4C)C3)n2)cc(OC)c1OC` (centres unmarked) [GSK1379762], the “%Inh” value was 41%. `CC(C)(C)c1ccc(C(=O)Nc2cn3cc(Cl)ccc3n2)cc1` was tested, and the “%Inh” value was 0%. `Cl.c1ccc(-c2n[nH]cc2-c2ccnc(-c3ccc(CN4CCOCC4)cc3)c2)nc1` [GW776245] was tested, and the “%Inh” value was 0%. With `CCn1c(-c2cccnc2O)nc2cnccc21` [SB-736715] the “%Inh” value was 0%. `Cc1ccc(NC(=O)Nc2cc(C(C)(C)C)nn2-c2ccccc2)cc1` [GSK1014915] was tested, and the “%Inh” value was 57%. For `O=C(Nc1n[nH]c2nc(-c3nccs3)c(Br)cc12)C1CC1` [SB-742251], the “%Inh” value was 0%. With `Cc1ccc(C(=O)Nc2ccc(Nc3ccnc4cc(-c5ccccn5)ccc34)cc2O)cc1.Cl` [GW440146] the “%Inh” value was 9%. With `O=C(Nc1n[nH]c2cc(-c3cccc(F)c3F)ccc12)C1CC1` [SB-733894] the “%Inh” value was 0%. For `O=S(=O)(c1ccc(-c2ccnc3[nH]ccc23)cc1)N1CCCC1` [GSK846226], the “%Inh” value was 28%. For `Cc1nnc(-c2ccc3occ(-c4ccc(S(C)=O)cc4)c3c2)[nH]1` (centres unmarked), the “%Inh” value was 51%. In the case of `COc1cccc(-c2cc(-c3c[nH]nc3-c3ccccn3)ccn2)c1` [GW680338], the “%Inh” value is reported as 0%. With `Cc1c(O)cccc1Nc1ccnc2ccc(C(F)(F)F)cc12.Cl` [GW466413] the “%Inh” value was 0%. For `CCCc1ccc(S(=O)(=O)NC2CCN(c3ccnc(Nc4ccc(F)cc4)n3)C2)cc1` (centres unmarked) [GSK1379715], the “%Inh” value was 1%. With `COc1cc2nccc(Nc3ccc(NC(=O)c4ccc(C)cc4)c(O)c3)c2cc1OC.Cl` [GW440132] the “%Inh” value was 18%. With `Cn1ccc2ncnc(Oc3ccc(Nc4nc5ccccc5[nH]4)cc3)c21` the “%Inh” value was 3%. In the case of `Cc1csc(-c2nc(Nc3ccncc3)c3ccccc3n2)n1` [GW869640], the “%Inh” value is reported as 0%. `O=C(O)COc1ncnc2cc(-c3ccc4[nH]ncc4c3)sc12` was tested, and the “%Inh” value was 41%. In the case of `COc1ccc(C2=C(Nc3cccc(C(=O)O)c3)C(=O)NC2=O)cc1` [SB-390765], the “%Inh” value is reported as 0%. In the case of `Cc1cc(-c2ccc3c(c2)CC[C@@H](N[C@@H](C)c2ccccc2)C3)cnc1N.Cl` [GW412617], the “%Inh” value is reported as 12%. `Nc1ncnc2[nH]c(-c3ccccc3)nc12` [AH5015] was tested, and the “%Inh” value was 0%. With `COc1ccc2nc(-c3cccc(C)n3)nc(Nc3ccncc3)c2c1` [GSK204919] the “%Inh” value was 7%. For `Cl.Oc1ccc(-c2nc(-c3ccccc3)[nH]c2-c2ccncc2)cc1` [SB-428218], the “%Inh” value was 0%. With `COc1cccc(NC(=O)NC2CCN(c3ccnc(Nc4ccc(F)cc4)n3)C2)c1` (centres unmarked) [GSK1379721] the “%Inh” value was 21%. For `CS(=O)(=O)c1ccc(-c2c(-c3ncn[nH]3)sc(N3CCOCC3)c2C#N)cc1`, the “%Inh” value was 32%. With `Cn1ccc2ncnc(Oc3cccc(C(=O)Nc4ccccc4)c3)c21` the “%Inh” value was 0%. For `CCn1c(-c2ccccn2)nc2cnccc21` [SB-736398], the “%Inh” value was 100%.
